# ST2 inh = inhibitors of human ST2 (IL1RL1) binding to IL-33, primary screen, biochemical, AlphaLISA | inhibition, % for hits at 17 µM | 78,000 tested, 2.3% active | AlphaLISA ST2-Fc/biotin-IL-33 interaction, 1 h; in the data active means inhibition above about 30%
# Target sequence (Q01638 whole entry, looked up): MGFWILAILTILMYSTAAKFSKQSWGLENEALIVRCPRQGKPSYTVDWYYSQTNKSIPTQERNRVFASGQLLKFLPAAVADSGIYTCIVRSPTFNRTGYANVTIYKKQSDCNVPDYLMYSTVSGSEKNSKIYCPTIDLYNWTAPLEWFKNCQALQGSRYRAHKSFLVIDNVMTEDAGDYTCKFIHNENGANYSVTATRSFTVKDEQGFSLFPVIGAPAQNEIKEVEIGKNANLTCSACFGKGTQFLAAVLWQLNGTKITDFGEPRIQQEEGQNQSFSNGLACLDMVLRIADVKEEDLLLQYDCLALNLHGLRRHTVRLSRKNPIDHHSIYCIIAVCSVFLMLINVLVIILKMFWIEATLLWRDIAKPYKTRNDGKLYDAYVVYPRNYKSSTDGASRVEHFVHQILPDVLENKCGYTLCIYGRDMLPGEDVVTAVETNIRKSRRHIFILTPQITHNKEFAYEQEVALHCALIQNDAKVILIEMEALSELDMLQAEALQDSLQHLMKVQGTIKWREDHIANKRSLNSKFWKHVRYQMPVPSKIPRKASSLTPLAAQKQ
# A number is an active result; 0 = inactive; ! = not confirmed by another sample. The full list was thinned out, with hits kept by preference.
SMILES,ST2 inh
Cc1ccccc1Cn1c(=O)n(CCCC(=O)NCc2ccco2)c(=O)c2sccc21,33%!
Cc1ccc(/C=C2/Sc3ccccc3N(CC(=O)NCc3ccccn3)C2=O)cc1,32%
CN1C[C@@H](NC(=O)c2cccnc2)C[C@H]1c1nc(-c2ccc(Cl)cc2)no1,0
O=C(CNS(=O)(=O)c1ccc(Br)s1)NC1CCCC1,0
Cc1ccc(Nc2cc(C)nc(Nc3ccc(NC(=O)c4ccc(Br)o4)cc3)n2)cc1,0
O=c1[nH]c(NCc2ccco2)nnc1Cc1ccccc1,0
COc1ccccc1N(CC(=O)Nc1ccc(CSc2ccccc2)cc1)S(C)(=O)=O,0
O=c1cc(-c2ccc3c(c2)OCCO3)oc2cc(Cl)ccc12,0
Nc1nc(-c2ccc([N+](=O)[O-])cc2)cs1,0
Nc1ccnc(-c2ccc3ncccc3c2)c1,0
CN1C[C@@H](NC(=O)NC2CCCCC2)C[C@H]1c1nc(-c2ccc3c(c2)OCO3)no1,0
COc1cccc(CCC2CCCN(S(=O)(=O)c3cccnc3)C2)c1 (stereo not drawn),0
COc1ccc(C(=O)Nc2cccc(NC(=O)c3ccccc3Cl)c2)cc1Br,59%
CC(Cn1cnc2ccccc21)C(=O)O (stereo not drawn),0
O=C(O)C[C@@H]1CCN(C(=O)c2ccccc2)C[C@@H]1CCN1CCN(c2cccc(C(F)(F)F)c2)CC1,0
CN[C@@H](CC(C)C)C(=O)N[C@H]1C[C@@](O)(C(=O)N[C@@H](Cc2ccc(OC)cc2)C(N)=O)C[C@@H](O)[C@@H]1O,0
O=[N+]([O-])c1cc2c(cc1CN1CCN(c3ccc(F)cc3)CC1)OCO2,36%
Cc1[nH]nc(-c2ccc(O)c(O)c2O)c1Oc1ccccc1,42%
CCOCc1cn(CC(=O)c2ccc(OC)cc2)c(C)nc1=N,0
Brc1ccc(C2CC(c3ccccc3)n3ncnc3N2)cc1 (stereo not drawn),0
CC(=O)NC1C(=O)N=C(SCC(=O)Nc2ncccn2)NC1=O (stereo not drawn),0
CC(Cc1c[nH]c2ccccc12)NC(N)=O (stereo not drawn),0
C=CCSc1nnc2c(n1)OC(c1ccccn1)N(C(C)=O)c1ccccc1-2 (stereo not drawn),0
Cc1ccc(C(=O)CSc2nc3ccccc3[nH]2)cc1,0
Cc1ccccc1NC1CC(C)Nc2c(C)cccc21 (stereo not drawn),39.0%
SMILES,ST2 inh
COc1cc(/C=C/c2nc3ccccc3c(=O)n2-c2cccc([N+](=O)[O-])c2)ccc1O,0
Cc1ccc(-n2c(SCC(=O)Nc3ccccc3F)nc3c(c2=O)SCC3)cc1,32.0%
Cc1cccc(-c2nsc(SCC(=O)N3CCOCC3)n2)c1,0
CCOC1=NC2Nc3ccc(Cl)cc3N(C)C2C1c1ccc([N+](=O)[O-])cc1 (stereo not drawn),36.0%
O=C(c1csc(S(=O)(=O)NC2CCCC2)c1)N1CCCC1,0
CCOc1ccc(/C=C2\C(=O)NN(c3cccc(Br)c3)C2=O)cc1OCC,0
Cc1ccc(O)c(NC(=O)CCCn2nc([N+](=O)[O-])cc2C)c1,0
Cc1ccc(-c2csc(NC(=O)c3ccc(S(=O)(=O)N4CCc5ccccc54)cc3)n2)o1,39%
O=C(c1ccccc1Br)N1CCCCC1CO (stereo not drawn),0
Cc1ccc(NC(=O)Cn2c(-c3ccccc3F)nc3ccccc3c2=O)cc1,0
CCOc1ccc2nc(N3CCCC(N4CCN(c5nonc5C)CC4)CC3)nc(C)c2c1 (stereo not drawn),0
COc1cc(C2Oc3nc(SC)nnc3-c3ccccc3N2C(C)=O)cc(OC)c1OC (stereo not drawn),0
Cc1ccsc1[C@@H]1CCN(C(=O)CC2=CSC3=NCCCN23)C[C@H]1O,0
CN(C)c1oc(-c2ccccc2)nc1S(=O)(=O)c1ccccc1,0
CCSc1nc2c(c(=O)n1-c1ccccc1OC)SCC2,0
Cn1c(=O)c(-c2ccccc2N)nc2cc3ccccc3cc21,32.0%
Cc1ccccc1-n1c(O)c(C=Nc2ccccc2)c2ccccc2c1=O,47.0%
CC(=O)c1cccc(NC(=O)c2cnc3scc(C)n3c2=O)c1,0
NC(=O)C1CCN(c2ncnc3c2cnn3-c2ccc(Cl)cc2)CC1,0
O=c1/c(=C\c2ccc(-c3ccccc3[N+](=O)[O-])o2)sc2nc3ccccc3n12,0
Cc1ccc(NS(=O)(=O)c2cccc3c2C(=O)c2ccccc2C3=O)c(C)c1,64%
CN(C)c1ccc(C(=O)N[C@H]2C[C@@H](c3nc(-c4cccnc4)no3)N(C)C2)cc1,58%
NC(=O)Cn1c(=O)n(CCCC(=O)NCc2ccco2)c(=O)c2sccc21,0
CN1CCC2(CC1)CN(C(=O)COCC(F)(F)C(F)F)CCN2C,0
Cc1cccc(C(=O)Nc2cccc([N+](=O)[O-])c2C)c1,0
SMILES,ST2 inh
C1Cc2[nH]nc(CNC3CSCCSC3)c2C1,0
COc1ccc2nc3oc(C(=O)Nc4ccccc4F)cc3cc2c1,0
Oc1c(C=Nc2cccc(F)c2)[nH]c2ccc(Br)c(Cl)c12,32.0%
CCSc1nnc2n(C)c(=O)c3c(n12)-c1ccccc1CC31CCCCC1,0
Cc1ccc(-c2nccn2-c2cccc(N3CCCC3=O)c2)o1,0
N=C1S/C(=C/c2ccc(-c3ccccc3[N+](=O)[O-])o2)C(=O)N1c1nonc1N,0
Cc1ccc2oc(=O)cc(CSc3cnc4ccccc4n3)c2c1,0
CCSc1nc2c(c(=O)[nH]1)C(c1ccc(N(CC)CC)cc1)C1=C(CC(C)(C)CC1=O)N2 (stereo not drawn),0
CCOc1ccc([N+](=O)[O-])cc1C1Nc2ccccc2-c2nnc(SC)nc2O1 (stereo not drawn),0
O=C(c1ccccc1Cl)N1CCN(c2ccc([N+](=O)[O-])cc2)CC1,0
O=C(Nc1nc(-c2ccccn2)cs1)c1ccc(S(=O)(=O)N2CCOCC2)cc1,0
COc1cccc2ccc(CN3CCC4(CC3)C(=O)N(Cc3cccnc3)C(=O)N4C)nc12,0
CCOC(=O)C1CCCN(S(=O)(=O)N(C)C)C1 (stereo not drawn),0
COC(=O)c1cccc(NC(=S)N[C@H]2CO[C@H]3[C@@H]2OC[C@@H]3n2nnnc2Oc2cccc(N(C)C)c2)c1,0
Cc1cc(Sc2nnnn2-c2ccccc2)nc2ccccc12,0
CCCCOc1ccc(/C=c2\sc3nc(=O)c(C)nn3c2=O)cc1,0
COc1ccc(-c2noc([C@@H]3C[C@H](NC(=O)Nc4ccc(C)cc4)CN3C)n2)cc1,0
Cc1cc([N+](=O)[O-])c(C)cc1-c1ccc(/C=C(\C#N)c2nc3ccccc3[nH]2)o1,38.0%
O=C1N=C(N2CCCC2)S/C1=C\c1ccccc1O,0
Cc1ccccc1CCC1CCCN(C(=O)Cn2cc(C)c(=O)[nH]c2=O)C1 (stereo not drawn),0
Cc1ccc(C(C)C)cc1OCCNC(C)C,0
CC(C)c1ccc(OCC(=O)Nc2ccc(NC(=O)c3cccs3)cc2)cc1,0
COc1cccc(N2C(=O)NC3CC2(C)Oc2ccccc23)c1 (stereo not drawn),0

# Bioassay records: PubChem BioAssay, Paczesny and Yang Labs, IUPUI and University of Michigan
